# PubChem BioAssay (NCATS)
# Results filed as inconclusive are left out. Calls of active or inactive are those of the source. Calls come from the whole dose curve; as a rule, active = well fitted inhibition curve with a large enough effect; inconclusive = small, poorly fitted or top-dose-only effect; inactive = flat fitted curve, though single readings scatter.
# System: CP297
# Test: qHTS profiling for inhibitors of Plasmodium falciparum proliferation (AID 504749); note: nearly all actives have a fitted effect of over 60% in size;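 for activity, negative = inhibition: 0% = DMSO vehicle and full inhibition = artemisinin control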
# Details: P. falciparum in erythrocytes, SYBR Green DNA, 72 h; series mostly up to 28.7 µM; activity, negative = inhibition: at the top concentration
# How it was run: (§1)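 Three-day growth assay of blood-stage parasites in erythrocytes (0.3% parasitemia, 2.5% hematocrit) at 37 C, 5% CO2, quantified by SYBR Green DNA staining after overnight detergent lysis.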
# Potency is the fitted concentration of half-maximal effect.
SMILES,"activity, negative = inhibition",Potency
CC1(C)C(C=C(Cl)Cl)C1C(=O)OCc1cccc(Oc2ccccc2)c1 (stereo not drawn),5.75% (inactive),
CC1=C(/C=C/C(C)=C/C=C/C(C)=C/CO)C(C)(C)CCC1,-19.9% (inactive),
CN(C)CCCN1c2ccccc2C(C)(C)c2ccccc21,-11% (inactive),
CCN(CC)CCOc1ccc(-c2nc3cc(Cl)ccc3s2)cc1,-17.7% (inactive),
IC(I)I,5.25% (inactive),
CC[C@@]1(O)C(=O)OCc2c1cc1n(c2=O)Cc2cc3c([N+](=O)[O-])cccc3nc2-1,,12 µM (active)
CCCCCCCC(=O)O,5.53% (inactive),
CCCCC(CC)COC(=O)CC(C(=O)OCC(CC)CCCC)S(=O)(=O)O (stereo not drawn),-0.828% (inactive),
C=C1C(=CC=C2CCC[C@@]3(C)[C@@H]2CC[C@H]3[C@H](C)CCCC(C)C)C[C@@H](O)C[C@@H]1O,-7.27% (inactive),
COc1cc(-c2ccc(-[n+]3nc(-c4ccccc4)nn3-c3ccc([N+](=O)[O-])cc3)c(OC)c2)ccc1-[n+]1nc(-c2ccccc2)nn1-c1ccc([N+](=O)[O-])cc1,,16.9 µM (active)
C#C[C@]1(O)CC[C@H]2[C@@H]3CCC4=CCCC[C@@H]4[C@H]3C(=C)C[C@@]21CC,-3.43% (inactive),
CCOC(=O)C1=C(C)NC(C)=C(C(=O)OCC)C1c1ccccc1C=CC(=O)OC(C)(C)C,,16.9 µM (active)
O=C(O)c1cc(=O)c2c3nc4ccccc4oc-3cc(=O)c2[nH]1,-13.9% (inactive),
NC(=O)c1ncn(C2OC(CO)C(O)C2O)n1 (stereo not drawn),-15.4% (inactive),
Nc1c(Br)cc(Br)cc1CNC1CCC(O)CC1 (stereo not drawn),-12.6% (inactive),
CC(C)=O,1.2% (inactive),
COC(=O)C1=C(C#N)NC(C)=C(C(=O)OC(C)C)C1c1cccc([N+](=O)[O-])c1 (stereo not drawn),,13.5 µM (active)
CCCCCCOc1ccc(C(=N)N(CCCC)CCCC)c2ccccc12,,16.9 µM (active)

# System: CP305
# Test: as above
# Details: P. falciparum in erythrocytes, SYBR Green DNA, 72 h; series mostly up to 28.7 µM; activity, negative = inhibition: at the top concentration
# How it was run: as §1
SMILES,"activity, negative = inhibition",Potency
CC1(C)C(C=C(Cl)Cl)C1C(=O)OCc1cccc(Oc2ccccc2)c1 (stereo not drawn),-12.3% (inactive),
CC1=C(/C=C/C(C)=C/C=C/C(C)=C/CO)C(C)(C)CCC1,-10.7% (inactive),
CN(C)CCCN1c2ccccc2C(C)(C)c2ccccc21,-17.6% (inactive),
CCN(CC)CCOc1ccc(-c2nc3cc(Cl)ccc3s2)cc1,-18.5% (inactive),
CC(Cc1ccc(O)c(O)c1)C(C)Cc1ccc(O)c(O)c1 (stereo not drawn),-5.33% (inactive),
CC[C@@]1(O)C(=O)OCc2c1cc1n(c2=O)Cc2cc3c([N+](=O)[O-])cccc3nc2-1,,8.49 µM (active)
CCCCCCCC(=O)O,10.5% (inactive),
CCCCC(CC)COC(=O)CC(C(=O)OCC(CC)CCCC)S(=O)(=O)O (stereo not drawn),-1.18% (inactive),
C=C1C(=CC=C2CCC[C@@]3(C)[C@@H]2CC[C@H]3[C@H](C)CCCC(C)C)C[C@@H](O)C[C@@H]1O,0.646% (inactive),
O=C(O)c1cc(=O)c2c3nc4ccccc4oc-3cc(=O)c2[nH]1,-13.8% (inactive),
NC(=O)c1ncn(C2OC(CO)C(O)C2O)n1 (stereo not drawn),-7.24% (inactive),
Nc1c(Br)cc(Br)cc1CNC1CCC(O)CC1 (stereo not drawn),-11.2% (inactive),
CC(C)=O,1.08% (inactive),
COC(=O)C1=C(C#N)NC(C)=C(C(=O)OC(C)C)C1c1cccc([N+](=O)[O-])c1 (stereo not drawn),,13.5 µM (active)
O=C(Nc1ccc(Br)cc1)c1cc(Br)c(Br)s1,,16.9 µM (active)

# System: CP315
# Test: as above
# Details: P. falciparum in erythrocytes, SYBR Green DNA, 72 h; series mostly up to 28.7 µM; activity, negative = inhibition: at the top concentration
# How it was run: as §1
SMILES,"activity, negative = inhibition",Potency
CC1(C)C(C=C(Cl)Cl)C1C(=O)OCc1cccc(Oc2ccccc2)c1 (stereo not drawn),-3.59% (inactive),
CC1=C(/C=C/C(C)=C/C=C/C(C)=C/CO)C(C)(C)CCC1,-1.92% (inactive),
CN(C)CCCN1c2ccccc2C(C)(C)c2ccccc21,-14.5% (inactive),
CCN(CC)CCOc1ccc(-c2nc3cc(Cl)ccc3s2)cc1,-8.73% (inactive),
O=S(=O)(O)c1cc(O)c2c(N=Nc3ccc(Nc4ccccc4)c4c(S(=O)(=O)O)cccc34)cc(S(=O)(=O)O)cc2c1,-22.3% (inactive),
IC(I)I,-0.13% (inactive),
CC(Cc1ccc(O)c(O)c1)C(C)Cc1ccc(O)c(O)c1 (stereo not drawn),-7.8% (inactive),
CCCCCCCC(=O)O,-0.39% (inactive),
CCCCC(CC)COC(=O)CC(C(=O)OCC(CC)CCCC)S(=O)(=O)O (stereo not drawn),-1.84% (inactive),
C=C1C(=CC=C2CCC[C@@]3(C)[C@@H]2CC[C@H]3[C@H](C)CCCC(C)C)C[C@@H](O)C[C@@H]1O,-1.48% (inactive),
Clc1cc(Cl)c(OCC#CI)cc1Cl,-14.6% (inactive),
O=C(Nc1cccc(C(F)(F)F)c1)c1cc(Br)cc(Br)c1O,,15.1 µM (active)
C#C[C@]1(O)CC[C@H]2[C@@H]3CCC4=CCCC[C@@H]4[C@H]3C(=C)C[C@@]21CC,0.277% (inactive),
CCOC(=O)C1=C(C)NC(C)=C(C(=O)OCC)C1c1ccccc1C=CC(=O)OC(C)(C)C,,10.7 µM (active)
O=C(O)c1cc(=O)c2c3nc4ccccc4oc-3cc(=O)c2[nH]1,-4.13% (inactive),
NC(=O)c1ncn(C2OC(CO)C(O)C2O)n1 (stereo not drawn),-8.03% (inactive),
Nc1c(Br)cc(Br)cc1CNC1CCC(O)CC1 (stereo not drawn),-9.33% (inactive),
CC(C)=O,-9.05% (inactive),

# System: CP325
# Test: as above
# Details: P. falciparum in erythrocytes, SYBR Green DNA, 72 h; series mostly up to 28.7 µM; activity, negative = inhibition: at the top concentration
# How it was run: as §1
SMILES,"activity, negative = inhibition",Potency
CC1(C)C(C=C(Cl)Cl)C1C(=O)OCc1cccc(Oc2ccccc2)c1 (stereo not drawn),1.66% (inactive),
CC1=C(/C=C/C(C)=C/C=C/C(C)=C/CO)C(C)(C)CCC1,-7.8% (inactive),
CN(C)CCCN1c2ccccc2C(C)(C)c2ccccc21,-23.9% (inactive),
CCN(CC)CCOc1ccc(-c2nc3cc(Cl)ccc3s2)cc1,-5.11% (inactive),
O=S(=O)(O)c1cc(O)c2c(N=Nc3ccc(Nc4ccccc4)c4c(S(=O)(=O)O)cccc34)cc(S(=O)(=O)O)cc2c1,-21.7% (inactive),
IC(I)I,0.987% (inactive),
CC(Cc1ccc(O)c(O)c1)C(C)Cc1ccc(O)c(O)c1 (stereo not drawn),-9.89% (inactive),
CCCCCCCC(=O)O,-0.123% (inactive),
CCCCC(CC)COC(=O)CC(C(=O)OCC(CC)CCCC)S(=O)(=O)O (stereo not drawn),0.508% (inactive),
C=C1C(=CC=C2CCC[C@@]3(C)[C@@H]2CC[C@H]3[C@H](C)CCCC(C)C)C[C@@H](O)C[C@@H]1O,-3.72% (inactive),
C#C[C@]1(O)CC[C@H]2[C@@H]3CCC4=CCCC[C@@H]4[C@H]3C(=C)C[C@@]21CC,5.36% (inactive),
CCOC(=O)C1=C(C)NC(C)=C(C(=O)OCC)C1c1ccccc1C=CC(=O)OC(C)(C)C,,12 µM (active)
O=C(O)c1cc(=O)c2c3nc4ccccc4oc-3cc(=O)c2[nH]1,-9.28% (inactive),
NC(=O)c1ncn(C2OC(CO)C(O)C2O)n1 (stereo not drawn),-3.65% (inactive),
Nc1c(Br)cc(Br)cc1CNC1CCC(O)CC1 (stereo not drawn),-14.9% (inactive),
CC(C)=O,3.05% (inactive),
CC(=O)Oc1cc(C)c(OC(C)=O)c2ccccc12,,15.1 µM (active)
